MITF act = MITF TRPM1 promoter activation in melanoma cells; SK-MEL-5 TRPM1-promoter luciferase, 24 h; % of positive control, neutral wells = 0; activation, % at 12.5 µM; 0.75% of 300,000 active;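 active = mean activation of at least 80% with every replicate also reaching 80%; inconclusive = mean reaches 80% but some replicate falls short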;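 note: 0% = neutral control wells and 100% = parthenolide positive control wells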
C2C12 statin = suppression of simvastatin myotoxicity. C2C12 myotubes + simvastatin, ATP luminescence, 48 h; scaled: DMSO 0, geranylgeraniol control 100. rescue of ATP level, % at 7.49 µM. 0.78% of 330,000 active. AID 602340;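 active = mean ATP rescue above about 67%, or every replicate alone reaching that limit, limit read from the data, passing the limit was not always enough; inconclusive = no clear call, values can overlap the other calls; inactive = mean under the limit and some replicate under it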;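 note: myotubes were challenged with 10 µM simvastatin during compound exposure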
Wnt bcat act = Wnt/beta-catenin pathway activation | Wnt/beta-catenin reporter cell assay, activator, plate reader | activation, % at 9.35 µM | 1.2% of 300,000 active; in the data active = activation above about 30%, passing the limit was not always enough; inconclusive = no clear call, values can overlap the other calls;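 note: 0% = neutral control wells and 100% = positive control wells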
esBAF inh = inhibitors of esBAF chromatin remodeling in mouse ES cells; Bmi1-luciferase knock-in reporter, 24 h; 100% = twice the neutral-well signal; reporter increase, % at 12.5 µM; 2% of 350,000 active; AID 602393; in the data active = activation above about 40%; inconclusive = no clear call, values can overlap the other calls;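 note: 0% = median of the plate's neutral control wells and 100% = double that signal; a rise in the Bmi1 reporter signal indicates esBAF inhibition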
The depositor's hits bear a star; u = inconclusive; x = no result shown; ! = a repeat was not active. In the library only some 3% were active in any assay of this set; here they are far more common.

SMILES	MITF act	C2C12 statin	Wnt bcat act	esBAF inh
CCCC#Cc1cnc2c(c1)C(=O)N([C@@H](C)CO)C[C@@H](C)[C@@H](CN(C)C(=O)CCN1CCCCC1)O2	x	8.0	x	-1.8
CCC(=O)NC(=S)Nc1ccc(NC(=O)c2ccc(Br)o2)cc1	4.7	-17.9	-2.8	68.6*
COc1cc(NC(=O)c2ccc(N)nc2)cc(C(=O)Nc2cccc(C(F)(F)F)c2)c1	34.6	-16.1	-1.6	45.2*!
COc1ccc(CN(C)C[C@@H]2OCCCC[C@H](C)Oc3ccc(N(C)C)cc3C(=O)N([C@H](C)CO)C[C@H]2C)cc1	x	4.7	x	-0.4
Cc1ccc(S(=O)(=O)NCC[C@@H]2CC[C@H](NC(=O)c3cnccn3)[C@H](CO)O2)cc1	x	-32.6	x	-0.5
O=C(NCCc1ccc(O)cc1)c1ccc(Cl)cc1	98.4*	17.8	x	u
C[C@@H]1CCCCO[C@H](CN(C)S(=O)(=O)c2ccc(Cl)cc2)[C@@H](C)CN([C@H](C)CO)C(=O)c2cc(NS(=O)(=O)c3cn(C)cn3)ccc2O1	x	x	x	-6.4
CCC(=O)Nc1cc2c(cc1Cl)-c1ccccc1C2	16.4	6.0	17.0	39.3
O=c1[nH]c2ccc(Br)cc2o1	-8.7	-3.7	1.3	4.5
CCC(CC)NC(=O)COC(=O)c1ccc(OCC(=O)Nc2ccccc2OC)c(OC)c1	-11.3	66.6*	-3.1	-7.0
O=c1[nH]c2ccccc2nc1CCc1ccccc1	78.4	x	31.4*	x
COc1ccc(Nc2oc(-c3ccc(OC)cc3)nc2C#N)cc1	x	x	32.2*	x
S=c1[nH]nc(-c2ccncc2)n1/N=C/C(Cl)=C\c1ccccc1	70.9	x	31.8*	x
O=C(NCc1ccccc1)C1=C[C@H](c2ccc(Br)cc2)C[C@H](OCCCCO)O1	-4.7	0.2	-2.4	-4.7
O=C(C[C@@H]1CC[C@H]2[C@@H](COC[C@@H](O)CN2C(=O)c2ccccn2)O1)NC1CCC1	x	-15.8	x	-2.0
COc1cc(OC)cc(C(=O)Nc2ccc(-c3nc4ccccc4o3)cc2)c1	-5.7	-11.8	x	14.1
CC(=O)Nc1ccc(NC(=O)c2sc3nc4n(c(=O)c3c2C)CCCCC4)cc1	-7.9	x	3.2	x
COc1ccc(-c2noc(-c3cccc(Cl)c3)n2)cc1OC	u	2.9	10.9	48.5*
O=C(C[C@@H]1CC[C@H]2[C@@H](COC[C@@H](O)CN2S(=O)(=O)c2ccccc2)O1)NCc1ccc(-c2ccccc2)cc1	x	8.9	x	3.4
O=C(C[C@H]1CC[C@H]2[C@@H](COC[C@@H](O)CN2Cc2cccc(-c3ccncc3)c2)O1)N1CCOCC1	x	27.7	x	7.1
CO[C@H]1CN(C)C(=O)c2cc(NC(=O)Nc3ccc4c(c3)OCO4)ccc2OC[C@H](C)NC[C@H]1C	x	7.0	x	44.0*
COc1ccc(/C=C/c2nc3ccccc3n2Cc2ccc(OC)c(OC)c2)cc1	107.9*	-4.5	22.8	u
Cc1ccc2c(CN(C)Cc3ccccc3)cc(=O)oc2c1C	65.7	-6.1	17.8	58.7*
CN(C)CC(=O)Nc1ccc2c(c1)[C@H]1C[C@@H](CC(=O)NCc3ccccc3F)O[C@@H](CO)[C@H]1O2	x	1.2	x	-2.9
O=C(COc1cccc(Cl)c1Cl)Nc1ccc2c(c1)CCC2	24.8	x	8.1	x
SMILES	MITF act	C2C12 statin	Wnt bcat act	esBAF inh
C/C(=N\Nc1nc(C)cc(-c2ccccc2)n1)c1ccccc1	x	-20.4	0.3	62.7*
O=C(O)c1ccccc1-c1ccc(/C=C2\SC(=O)N(c3ccccc3)C2=O)o1	x	6.3	12.8	55.7*
CCC(=O)N(C)C[C@H]1Oc2cc(C#CCOC)ccc2S(=O)(=O)N([C@H](C)CO)C[C@@H]1C	x	-18.1	x	-5.2
CO[C@@H]1CN(C)C(=O)c2cc(NC(=O)C3CCC3)ccc2OC[C@H](C)N(Cc2ccccn2)C[C@@H]1C	x	-7.9	x	-1.6
O=c1[nH]c2ccccc2nc1Cc1ccc(Cl)cc1	3.1	-7.4	-6.6	0.2
O=C1C(=Cc2ccc(Br)o2)C(=O)c2ccccc21	12.7	2.5	x	63.7*
Cc1cc(C)nc(SCc2n[nH]c(=S)n2C)n1	0.2	91.9*	-2.2	-9.9
COCc1cc(C)nc(SCC(=O)Nc2ccc3[nH]c(=O)[nH]c3c2)c1C#N	5.7	-4.6	-4.1	-6.6
CCC(=O)N1[C@H](CN(CC)C(C)=O)[C@@H](c2ccc(-c3cccnc3)cc2)[C@@H]1CO	x	-1.2	x	-3.8
COc1cc(OC)cc(-c2cc3ccc(OC)cc3cn2)c1	64.1	-135.2	16.0	24.1
CCc1ccccc1NC(=O)[C@@H]1CCC(=O)N1C1OC(=O)c2ccccc21 (stereo partly specified)	-3.6	3.5	-1.3	0.0
O=C(/C=C/c1cccs1)c1ccc(N2CCOCC2)cc1	19.8	-4.4	6.7	52.2*
